Experimental data published in the supplement of paper PMC11732987, “Enantioselective OTUD7B fragment discovery through chemoproteomics screening and high-throughput optimisation” (Communications Chemistry, 2025).

Legend:
Experiment in all cases: log2 ratio of Biotin-Ahx-Ub-VS probe labelling (fragment/DMSO); higher = less target engagement (more negative = stronger competition), active = hit call of the paper (q ≤ 0.05, log2 ratio ≤ -1)
Settings in all cases: compound concentration: 200 uM; treatment time: 3 h
[1] = target: USP34 (UniProt Q70CQ2)
Method in brief: (§1)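 HEK293T lysate, 495 µg per sample in Tris/CHAPS/IGEPAL buffer with protease inhibitors, was treated in triplicate with fragment at 200 µM or vehicle for 3 h and then with Biotin-Ahx-Ub-VS at 0.5 µM final for 1 h. Labelled DUBs were NeutrAvidin-enriched, digested with LysC and trypsin, and run by diaPASEF LC-MS/MS. Spectronaut label-free quantities were global-median-normalised, and values are average log2 fragment/vehicle ratios by unpaired t-test on proteins with ≥2 unique peptides.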

[2] = target: T1, USP36 (UniProt Q9P275)
T1 sequence (whole entry): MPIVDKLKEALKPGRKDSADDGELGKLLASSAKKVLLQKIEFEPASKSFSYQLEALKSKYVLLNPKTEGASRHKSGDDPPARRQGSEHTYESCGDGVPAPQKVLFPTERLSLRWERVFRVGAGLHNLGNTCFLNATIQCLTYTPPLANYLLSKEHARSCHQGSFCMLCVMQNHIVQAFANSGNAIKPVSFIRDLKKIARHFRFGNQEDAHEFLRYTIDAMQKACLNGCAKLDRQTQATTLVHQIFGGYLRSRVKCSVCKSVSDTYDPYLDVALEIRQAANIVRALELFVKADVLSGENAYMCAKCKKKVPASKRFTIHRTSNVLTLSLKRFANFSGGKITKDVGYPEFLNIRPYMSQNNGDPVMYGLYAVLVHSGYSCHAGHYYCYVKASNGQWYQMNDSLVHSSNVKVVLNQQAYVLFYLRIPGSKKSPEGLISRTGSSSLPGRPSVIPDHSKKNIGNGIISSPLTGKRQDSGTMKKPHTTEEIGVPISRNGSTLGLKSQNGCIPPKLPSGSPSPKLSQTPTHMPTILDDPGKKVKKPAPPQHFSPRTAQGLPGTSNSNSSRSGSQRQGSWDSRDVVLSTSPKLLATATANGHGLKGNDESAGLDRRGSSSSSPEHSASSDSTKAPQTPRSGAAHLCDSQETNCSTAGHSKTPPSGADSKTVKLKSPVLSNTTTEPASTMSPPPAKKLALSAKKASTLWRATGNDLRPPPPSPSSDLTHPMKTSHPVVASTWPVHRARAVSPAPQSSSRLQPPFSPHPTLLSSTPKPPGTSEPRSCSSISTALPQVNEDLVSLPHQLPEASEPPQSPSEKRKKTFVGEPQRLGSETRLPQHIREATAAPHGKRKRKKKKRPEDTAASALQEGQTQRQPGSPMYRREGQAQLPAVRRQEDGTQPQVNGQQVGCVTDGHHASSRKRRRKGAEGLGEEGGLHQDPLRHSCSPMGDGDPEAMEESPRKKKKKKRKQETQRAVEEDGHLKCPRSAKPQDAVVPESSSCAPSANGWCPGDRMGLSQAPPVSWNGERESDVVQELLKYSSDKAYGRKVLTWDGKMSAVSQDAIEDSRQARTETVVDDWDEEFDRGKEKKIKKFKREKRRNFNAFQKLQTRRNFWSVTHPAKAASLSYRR
Method in brief: as §1

[3] = target: T2, USP38 (UniProt Q8NB14)
T2 sequence (whole entry): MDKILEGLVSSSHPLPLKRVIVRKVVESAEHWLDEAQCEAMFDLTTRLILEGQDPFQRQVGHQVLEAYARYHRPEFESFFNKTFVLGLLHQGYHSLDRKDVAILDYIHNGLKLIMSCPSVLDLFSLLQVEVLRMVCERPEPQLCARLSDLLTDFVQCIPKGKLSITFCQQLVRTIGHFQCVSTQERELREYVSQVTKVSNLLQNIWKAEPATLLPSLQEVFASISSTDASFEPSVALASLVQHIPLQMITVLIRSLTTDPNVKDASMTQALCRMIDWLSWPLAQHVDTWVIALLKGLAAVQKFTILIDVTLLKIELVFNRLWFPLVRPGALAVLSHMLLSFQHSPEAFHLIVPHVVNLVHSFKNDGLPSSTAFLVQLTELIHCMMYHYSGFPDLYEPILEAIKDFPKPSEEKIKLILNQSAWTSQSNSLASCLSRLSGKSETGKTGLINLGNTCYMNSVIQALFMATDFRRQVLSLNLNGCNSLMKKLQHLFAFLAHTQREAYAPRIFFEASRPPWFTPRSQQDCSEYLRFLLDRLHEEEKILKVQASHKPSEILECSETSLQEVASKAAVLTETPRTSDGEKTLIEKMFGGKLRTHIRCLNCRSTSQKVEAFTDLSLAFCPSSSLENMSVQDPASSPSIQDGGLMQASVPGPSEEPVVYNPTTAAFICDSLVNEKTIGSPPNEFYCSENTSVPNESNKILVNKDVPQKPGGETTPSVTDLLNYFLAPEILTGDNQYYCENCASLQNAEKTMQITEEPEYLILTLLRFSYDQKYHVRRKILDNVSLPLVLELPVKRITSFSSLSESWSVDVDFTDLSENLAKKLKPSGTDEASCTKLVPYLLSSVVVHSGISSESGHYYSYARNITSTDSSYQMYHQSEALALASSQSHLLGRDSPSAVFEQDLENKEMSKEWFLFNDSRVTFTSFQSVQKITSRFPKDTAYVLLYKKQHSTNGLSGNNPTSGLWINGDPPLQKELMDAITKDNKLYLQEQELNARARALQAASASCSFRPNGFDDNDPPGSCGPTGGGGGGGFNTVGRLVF
Method in brief: as §1

[4] = target: T3, USP39 (UniProt Q53GS9)
T3 sequence (whole entry): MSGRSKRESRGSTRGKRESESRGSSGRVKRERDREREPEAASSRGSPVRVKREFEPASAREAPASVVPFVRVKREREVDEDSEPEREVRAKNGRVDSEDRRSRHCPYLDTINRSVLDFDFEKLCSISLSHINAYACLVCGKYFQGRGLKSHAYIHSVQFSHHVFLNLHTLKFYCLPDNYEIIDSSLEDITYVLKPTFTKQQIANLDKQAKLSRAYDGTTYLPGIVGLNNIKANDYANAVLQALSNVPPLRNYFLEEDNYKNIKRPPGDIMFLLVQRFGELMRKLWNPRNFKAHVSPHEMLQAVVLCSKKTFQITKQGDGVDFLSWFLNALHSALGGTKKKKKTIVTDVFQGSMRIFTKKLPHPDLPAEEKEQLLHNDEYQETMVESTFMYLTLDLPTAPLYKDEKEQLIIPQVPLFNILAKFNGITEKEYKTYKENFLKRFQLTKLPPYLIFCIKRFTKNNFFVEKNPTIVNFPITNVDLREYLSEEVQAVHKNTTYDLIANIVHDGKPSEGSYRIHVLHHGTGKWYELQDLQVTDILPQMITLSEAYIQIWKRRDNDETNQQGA
Method in brief: as §1

[5] = target: T4, USP4 (UniProt Q13107)
T4 sequence (whole entry): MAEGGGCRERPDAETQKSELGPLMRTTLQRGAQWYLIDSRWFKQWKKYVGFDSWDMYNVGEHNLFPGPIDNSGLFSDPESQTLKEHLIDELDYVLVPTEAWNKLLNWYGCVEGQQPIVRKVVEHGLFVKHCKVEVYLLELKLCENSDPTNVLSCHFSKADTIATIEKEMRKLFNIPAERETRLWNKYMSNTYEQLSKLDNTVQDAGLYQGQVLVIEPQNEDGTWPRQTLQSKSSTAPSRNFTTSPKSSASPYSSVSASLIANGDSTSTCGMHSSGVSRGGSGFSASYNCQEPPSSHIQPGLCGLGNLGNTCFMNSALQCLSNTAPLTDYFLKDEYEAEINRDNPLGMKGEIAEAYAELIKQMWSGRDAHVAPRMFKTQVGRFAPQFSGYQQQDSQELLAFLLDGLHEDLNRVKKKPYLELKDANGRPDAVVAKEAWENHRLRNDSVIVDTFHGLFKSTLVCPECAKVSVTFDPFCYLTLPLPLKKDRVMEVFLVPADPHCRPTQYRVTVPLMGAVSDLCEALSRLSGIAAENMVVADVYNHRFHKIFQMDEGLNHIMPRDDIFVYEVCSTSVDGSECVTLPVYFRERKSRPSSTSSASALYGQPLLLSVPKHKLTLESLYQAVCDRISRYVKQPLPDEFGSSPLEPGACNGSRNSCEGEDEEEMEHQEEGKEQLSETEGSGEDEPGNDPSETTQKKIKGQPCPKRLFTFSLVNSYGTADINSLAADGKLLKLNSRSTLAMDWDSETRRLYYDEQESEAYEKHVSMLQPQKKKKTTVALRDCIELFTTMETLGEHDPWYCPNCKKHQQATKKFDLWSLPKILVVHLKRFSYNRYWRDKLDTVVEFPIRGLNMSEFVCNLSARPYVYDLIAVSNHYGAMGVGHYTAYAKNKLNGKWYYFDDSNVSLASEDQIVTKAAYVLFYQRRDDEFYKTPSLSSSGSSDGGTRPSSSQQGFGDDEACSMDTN
Method in brief: as §1

Measured: log2 ratio of Biotin-Ahx-Ub-VS probe labelling

Chain of USP34 (Q70CQ2 whole entry, the tested form may be a part): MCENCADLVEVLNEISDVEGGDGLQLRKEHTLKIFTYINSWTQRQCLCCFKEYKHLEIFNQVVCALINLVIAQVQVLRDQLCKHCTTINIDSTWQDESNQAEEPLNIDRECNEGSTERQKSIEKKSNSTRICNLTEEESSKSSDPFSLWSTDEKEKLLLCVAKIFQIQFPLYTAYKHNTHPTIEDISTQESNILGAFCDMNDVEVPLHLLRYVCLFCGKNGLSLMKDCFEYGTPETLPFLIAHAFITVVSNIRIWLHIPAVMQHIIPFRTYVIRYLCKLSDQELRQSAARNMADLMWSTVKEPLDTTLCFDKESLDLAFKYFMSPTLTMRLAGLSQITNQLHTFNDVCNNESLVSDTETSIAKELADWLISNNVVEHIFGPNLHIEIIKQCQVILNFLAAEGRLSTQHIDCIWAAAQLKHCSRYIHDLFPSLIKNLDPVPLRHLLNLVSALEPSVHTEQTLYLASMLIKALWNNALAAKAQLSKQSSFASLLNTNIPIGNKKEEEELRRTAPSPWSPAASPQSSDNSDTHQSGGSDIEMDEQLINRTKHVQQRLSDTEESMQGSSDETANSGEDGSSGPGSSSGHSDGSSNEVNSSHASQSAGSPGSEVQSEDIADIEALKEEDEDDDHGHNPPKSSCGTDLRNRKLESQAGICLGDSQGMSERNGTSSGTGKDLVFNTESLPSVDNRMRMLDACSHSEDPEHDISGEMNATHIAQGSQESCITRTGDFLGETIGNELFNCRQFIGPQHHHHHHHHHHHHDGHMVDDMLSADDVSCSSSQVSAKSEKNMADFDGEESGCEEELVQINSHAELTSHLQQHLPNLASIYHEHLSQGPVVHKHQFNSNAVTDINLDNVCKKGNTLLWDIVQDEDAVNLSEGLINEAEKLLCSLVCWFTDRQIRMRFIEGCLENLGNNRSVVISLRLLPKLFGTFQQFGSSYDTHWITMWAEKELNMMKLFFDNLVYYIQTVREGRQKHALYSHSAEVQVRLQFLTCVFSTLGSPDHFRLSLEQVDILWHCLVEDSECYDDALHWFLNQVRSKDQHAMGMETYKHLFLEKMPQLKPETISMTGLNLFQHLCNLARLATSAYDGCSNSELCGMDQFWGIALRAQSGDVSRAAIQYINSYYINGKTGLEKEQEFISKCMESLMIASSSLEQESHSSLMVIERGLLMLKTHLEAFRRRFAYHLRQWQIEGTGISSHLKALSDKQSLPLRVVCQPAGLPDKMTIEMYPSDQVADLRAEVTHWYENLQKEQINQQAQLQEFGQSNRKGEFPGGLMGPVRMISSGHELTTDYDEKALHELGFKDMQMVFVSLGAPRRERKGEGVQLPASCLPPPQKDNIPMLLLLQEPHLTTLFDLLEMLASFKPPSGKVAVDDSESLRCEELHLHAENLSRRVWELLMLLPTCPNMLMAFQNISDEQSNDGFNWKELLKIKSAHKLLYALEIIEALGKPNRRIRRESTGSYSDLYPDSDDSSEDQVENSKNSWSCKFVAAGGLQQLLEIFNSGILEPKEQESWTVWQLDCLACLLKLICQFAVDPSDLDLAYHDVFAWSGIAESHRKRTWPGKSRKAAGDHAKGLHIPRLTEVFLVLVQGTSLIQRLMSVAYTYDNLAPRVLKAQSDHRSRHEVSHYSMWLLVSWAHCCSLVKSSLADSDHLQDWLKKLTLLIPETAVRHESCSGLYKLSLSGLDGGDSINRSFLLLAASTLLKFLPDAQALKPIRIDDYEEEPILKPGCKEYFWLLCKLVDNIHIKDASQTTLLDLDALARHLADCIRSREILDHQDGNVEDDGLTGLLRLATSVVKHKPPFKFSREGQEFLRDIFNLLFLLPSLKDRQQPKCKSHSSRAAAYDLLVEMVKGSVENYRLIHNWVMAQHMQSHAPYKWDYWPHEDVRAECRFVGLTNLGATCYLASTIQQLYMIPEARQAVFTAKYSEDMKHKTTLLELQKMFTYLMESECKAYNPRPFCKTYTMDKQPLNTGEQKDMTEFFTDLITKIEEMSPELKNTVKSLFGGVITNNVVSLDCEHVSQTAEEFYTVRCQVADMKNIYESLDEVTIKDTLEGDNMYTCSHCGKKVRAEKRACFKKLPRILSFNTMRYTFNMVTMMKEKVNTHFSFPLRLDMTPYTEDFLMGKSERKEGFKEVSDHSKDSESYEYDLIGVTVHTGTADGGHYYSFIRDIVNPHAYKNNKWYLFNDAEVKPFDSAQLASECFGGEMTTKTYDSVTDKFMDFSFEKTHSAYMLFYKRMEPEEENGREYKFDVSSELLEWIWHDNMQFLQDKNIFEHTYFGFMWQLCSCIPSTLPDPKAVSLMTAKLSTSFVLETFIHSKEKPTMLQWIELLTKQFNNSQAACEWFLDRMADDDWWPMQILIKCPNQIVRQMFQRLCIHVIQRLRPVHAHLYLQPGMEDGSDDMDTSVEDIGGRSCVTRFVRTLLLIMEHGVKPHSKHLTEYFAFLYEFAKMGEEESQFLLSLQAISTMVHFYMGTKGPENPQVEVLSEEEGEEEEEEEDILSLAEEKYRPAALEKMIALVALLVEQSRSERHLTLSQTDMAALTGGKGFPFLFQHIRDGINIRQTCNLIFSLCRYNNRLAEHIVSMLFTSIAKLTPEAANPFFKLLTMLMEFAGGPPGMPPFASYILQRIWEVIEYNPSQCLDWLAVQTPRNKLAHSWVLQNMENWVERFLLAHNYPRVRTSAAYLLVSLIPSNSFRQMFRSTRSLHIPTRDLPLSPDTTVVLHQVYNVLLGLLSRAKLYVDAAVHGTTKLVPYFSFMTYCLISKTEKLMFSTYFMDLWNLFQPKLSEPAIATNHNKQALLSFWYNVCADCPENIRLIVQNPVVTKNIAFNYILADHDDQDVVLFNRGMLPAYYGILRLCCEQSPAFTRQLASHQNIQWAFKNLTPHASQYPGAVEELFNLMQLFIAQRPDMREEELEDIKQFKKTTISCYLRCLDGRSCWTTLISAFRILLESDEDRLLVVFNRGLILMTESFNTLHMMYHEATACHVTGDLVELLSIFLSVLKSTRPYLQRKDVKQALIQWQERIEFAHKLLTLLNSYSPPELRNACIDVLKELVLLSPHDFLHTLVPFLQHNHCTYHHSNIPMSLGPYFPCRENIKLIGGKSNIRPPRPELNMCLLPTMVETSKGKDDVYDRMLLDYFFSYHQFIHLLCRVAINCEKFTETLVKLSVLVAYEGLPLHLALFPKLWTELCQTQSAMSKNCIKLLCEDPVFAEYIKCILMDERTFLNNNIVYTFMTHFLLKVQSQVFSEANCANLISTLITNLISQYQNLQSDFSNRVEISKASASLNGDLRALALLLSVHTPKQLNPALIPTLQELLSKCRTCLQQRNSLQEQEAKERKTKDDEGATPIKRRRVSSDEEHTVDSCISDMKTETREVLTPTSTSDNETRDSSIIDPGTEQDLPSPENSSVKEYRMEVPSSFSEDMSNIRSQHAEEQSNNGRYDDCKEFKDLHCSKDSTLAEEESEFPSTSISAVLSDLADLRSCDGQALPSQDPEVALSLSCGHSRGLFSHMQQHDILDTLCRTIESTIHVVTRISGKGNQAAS

CC1CCc2onc(CNC(=O)CCl)c2C1 (stereo not given)
inactive: [1] 0.0236 | [2] 0.0286 | [3] 0.0155 | [4] 0.358 | [5] 0.094
